Source: PubChem BioAssay (Broad Institute)
These entries were drawn from the full list.
aSyn UTR act = Activators via SNCA 5'UTR binding, MLPCN. activity score, % (tested at 7.5 µM), hits read low. 300,000 compounds, 7.1% hits. alpha-synuclein 5'UTR reporter, activators screen; in the data active = activity score below about -60%
An asterisk follows results filed as active.

SMILES | aSyn UTR act
Cc1nn(-c2ccccc2)c(C)c1C(=O)Oc1ccccc1 | -115.3*
Cc1cc(C)n(-c2nc(-c3ccccc3)cs2)n1 | -89.2*
CCOC(=O)N1CCN(C(=O)CSCC(=O)Nc2nc(-c3ccc(OC)cc3)cs2)CC1 | -96.8*
COc1ccc(Cl)cc1C(=O)Nc1nc2ccc(S(C)(=O)=O)cc2s1 | -73.4*
COc1cc(/C=C/c2ccc3c(Br)cc(Br)c(O)c3n2)ccc1O | 65.4
COc1ccc(/C=N/Nc2ccccn2)cc1OC | -114.5*
COc1cc2c(cc1NC(=O)COC(=O)CNC(=O)c1ccccc1)oc1ccccc12 | -94.3*
COc1ccc(-c2csc(NC(=S)NC(=O)/C=C/c3ccco3)n2)cc1Br | 90.7
Cc1c(C(=O)c2ccccc2)oc2ccc3ccccc3c12 | -116.4*
CNS(=O)(=O)c1ccc(NC(=S)Nc2ccc3c(c2)OCO3)cc1 | -128.6*
COc1ccc2[nH]c(N=Nc3ccccc3C)c(O)c2c1 | -207.4*
CC1CCCN(c2ncnc3c2cnn3-c2ccc(Cl)cc2)C1 (configuration not stated) | 98.0
CCc1ccc(OCC(=O)Nc2ccc(-c3nc4ccccc4o3)c(O)c2)cc1 | -97.0*
CCC(=O)Nc1nc(-c2ccc3c(c2)CC(C)N3S(C)(=O)=O)cs1 (configuration not stated) | -70.0*
Cc1cccc2nc(COc3ccc(-c4ccccc4)cc3)cn12 | -121.1*
O=C(N/N=C\c1cn[nH]c1-c1ccccc1)c1cccnc1 | -66.6*
COc1ccccc1Nc1ncc(-c2cccs2)s1 | -176.6*
O=C(Nc1nc2c(F)cccc2s1)c1ccco1 | -121.0*
CC1CCc2nc(NC(=O)c3ccco3)sc2C1 (configuration not stated) | 88.1
Cc1cccc(NC(=O)/C(C#N)=C/c2ccccc2O)n1 | -140.4*
COc1cc(NC(=O)c2ccc([N+](=O)[O-])o2)ccc1NC(=O)c1cccs1 | -82.2*
COc1cccc(NC(=O)C(=S)NC2CCCCC2)c1 | -85.4*
C=CCSc1n[nH]c(-c2ccc(OCCCC)cc2)n1 | -89.2*
COc1ccc(N=Cc2nc(-c3ccccc3)oc2OC(=O)c2ccccc2)cc1 | -91.7*
CC1=CCC(/C=N\Nc2nnc3c(n2)[nH]c2ccccc23)CC1 (configuration not stated) | -64.9*
SMILES | aSyn UTR act
C(/C=C/c1ccco1)=N/N1CCN(c2ccccc2)CC1 | -189.0*
CC(C)(C)c1ccc(C(=O)Nc2cccc(-n3cnnn3)c2)cc1 | -84.8*
O=C(CSC(=S)N1CCOCC1)Nc1nc(=O)c2ccccc2s1 | -84.9*
COc1ccc(CC2(CO)COc3ccccc3C2=O)cc1 (configuration not stated) | -64.0*
Cc1ccc(NC(=O)Cn2nnc(-c3ccccc3NC(=O)c3cccs3)n2)cc1 | 67.2
COC(=O)c1ccc2[nH]c3c(c2c1)CC(C)CC3 (configuration not stated) | -95.5*
Cc1ccc(NC(=O)c2ccc(F)cc2F)cc1 | -195.0*
CN(C)S(=O)(=O)c1cccc(C(=O)Nc2ccc3c(c2)CCC3)c1 | -114.5*
CC1CCN(C(=O)CCN2C(=O)/C(=C/c3cccs3)SC2=S)CC1 | -74.7*
O=C(Nc1ccccc1[N+](=O)[O-])C1COc2ccccc2O1 (configuration not stated) | -221.5*
COc1cc(/C=N/NC(=O)c2nnn(-c3nonc3N)c2C(C)C)ccc1OCc1ccc(F)cc1 | -143.1*
CCOc1ccc(N)c(SSc2cc(OCC)ccc2N)c1 | -121.3*
CC12CCC(C(=O)Nc3nc4ccc(Br)cc4s3)(OC1=O)C2(C)C (configuration not stated) | -92.0*
Cc1ccnc(Sc2ccc([N+](=O)[O-])cn2)n1 | -72.3*
CCCc1cc(=O)n2[nH]cc(-c3ccc(Cl)cc3)c2n1 | 70.9
O=C(NNC(=O)c1ccccc1OCc1ccccc1)c1ccccc1O | 64.9
CC(C)=CCc1c(O)cc2oc3c(CC=C(C)C)c(O)c(O)c(CC=C(C)C)c3c(=O)c2c1O | 62.2
CN1/C(=C\C(=O)c2cccc([N+](=O)[O-])c2)Sc2ccccc21 | -83.4*
Cc1ccc(NC2(C#N)C(=O)Nc3ccccc32)cc1C (configuration not stated) | -89.1*
COc1ccc(NC(=O)c2nc(S(=O)(=O)Cc3cccc(C)c3)ncc2Cl)c(OC)c1 | 82.4
O=C(NC1CCCC1)c1ccc(CSCc2ccccc2F)o1 | -62.6*
O=C(CSc1ncccn1)c1ccccc1Br | -64.5*
CCn1c(-c2ccc(N(C)C)cc2)nc2ccccc21 | -97.5*
O=C(Nc1ccc(-c2noc(CCc3ccccc3)n2)cc1)c1cccnc1 | -67.3*
CC(C)Sc1nc(N)nc(-c2cccs2)c1C#N | -145.6*
SMILES | aSyn UTR act
COc1ccc(-c2csc(Nc3cccc(C)n3)n2)cc1 | -231.9*
O=C(c1ccco1)n1nc(-c2ccccc2)nc1SCc1ccccc1 | -112.2*
Cc1ccc(Nc2nc3c(c(=O)[nH]2)CCCC3)cc1 | -142.7*
COC(=O)c1sc2nc3c(cc2c1N)COC(C)(C)C3 | -131.0*
O=C(c1ccccc1)N1CCSc2sccc2C1=O | 96.8
CCOc1ccc(C(=O)Nc2cccc([N+](=O)[O-])c2)cc1Br | -137.8*
Cc1ccc2cc3c(N)c4c(C)ccc(C)c4nc3nc2c1 | -76.9*
Nc1ccc(C(=O)Nc2nccs2)cc1 | -87.4*
O=C(NCc1cccnc1)Nc1ccc2c(c1)OCO2 | -63.2*
COc1cc(C(=O)Nc2ccc3c(c2)nc(C)n3C)cc(OC)c1OC | -92.3*
COc1ccc(C(=O)OCc2csc(C)n2)c(O)c1 | -180.2*
CCN(CC(=O)NCc1ccc(F)cc1)C(=O)/C=C/c1ccc(S(=O)(=O)N(CC)CC)cc1 | -79.0*
COc1cccc(/C=N/Nc2cc(-n3nc(C)cc3-c3ccccc3)ncn2)c1O | 110.2
CN(C)/C=C1\C(=O)N(c2ccc(Cl)c(Cl)c2)CS1(=O)=O | -80.6*
Cc1ccc(C=Nc2ccccc2C(=O)Nc2ccccc2)cc1 | -77.2*
CCOc1ccc(C(=O)O/N=C(\N)c2ccccn2)cc1 | 61.6
Oc1ccc(Nc2nc(N3CCCC3)c3ccccc3n2)cc1 | -579.1*
CCOC(=O)c1sc(=NC(=O)c2cccc(Br)c2)n(C)c1C | -188.2*
Cc1c(C(=O)N(C)c2cccc(Cl)c2)cnn1-c1ccccc1 | -103.9*
COn1c(-c2ccc(Cl)cc2)nc2ccc(Cl)cc21 | -114.4*
N#C/C(=C\c1ccc(O)c([N+](=O)[O-])c1)c1nc2ccccc2s1 | -66.4*
COc1ccc(C(=O)/C=C/c2ccc(OC)cc2OC)c(O)c1 | -283.0*
O=[N+]([O-])c1ccc(NNC(=S)Nc2ccc(F)cc2)cc1 | -157.2*
CCN(C(=O)c1cccs1)c1nnc(-c2ccncc2)s1 | -76.1*
Nn1c(Nc2ccccc2)nc2ccccc21 | -99.8*
SMILES | aSyn UTR act
O=C(c1ccc2oc(CCCc3ccccc3)nc2c1)N1CCCC1 | -140.9*
S=C(NCCC1=CCCCC1)Nc1ccc(Cl)cc1 | -109.6*
COC(=O)c1ccc(COc2ccc(/C=N/N3CCN(C)CC3)cc2)cc1 | -126.7*
O=C(CNCc1cccs1)Nc1ccc(N2CCCCCC2)cc1 | -62.8*
COc1ccccc1N1CCN(/N=C\c2ccc(C)o2)CC1 | -97.9*
O=C(O)c1cccc(N/N=C/c2cccs2)c1 | 95.8
COC(=O)c1sccc1NC(=O)/C=C/c1c(Cl)cccc1Cl | -139.4*
CCOc1ccc2nc(/N=C/c3c(C)[nH]n(-c4ccccc4)c3=O)sc2c1 | -144.3*
Cc1nc(C(F)(F)F)ccc1C(=O)Nc1ccc2ccccc2n1 | -94.3*
CCOc1ccc(C(=O)Nc2nnn(CC)n2)cc1 | -86.0*
CCOC(=O)c1sc(NC(=S)NC(=O)C2CC2)cc1C | -84.6*
O=C(COc1ccccc1)Nc1ccc2c(c1)nc1n2CCSC1 | -124.8*
